From PubChem
CDC25B-CDK2 inh: primary biochemical HTRF screen for blockers of M-phase inducer phosphatase 2 binding to CDK2/cyclin A; HTRF CDC25B-CDK2/CyclinA binding, anti-His/anti-Flag; active compounds read high; hit rate 0.72% among 94,000; z-score (no concentration beside the values); in the data active means z-score above about 3.2
HIV TAR-Tat: TAR RNA-Tat peptide displacers, HIV-1, primary screen, biochemical, FRET, FAM/TAMRA-labeled Tat. hit rate 0.6% among 100,000. z-score (no concentration beside the values). HIV-1 TAR RNA, Tat peptide displacement FRET; active compounds read high; active means z-score of 3 or more in at least 2 runs
Hits are given with their value; n = inactive; x = not tested or not shown. Rows were chosen to be rich in hits. Some 0.9% of all compounds tested hit in one or more screens of this group.

SMILES	CDC25B-CDK2 inh	HIV TAR-Tat
O=C(Nc1ccc2c(c1)OCCO2)NC(c1ccc(F)cc1)c1nnc(-c2ccccc2)o1 (centres undefined)	x	n
CC1=C(c2ccc(Cl)cc2)S(=O)(=O)N=C1Nc1cc(C)cc(C)c1	n	n
CSc1nc2c(c(Nc3cccc(O)c3)n1)CCC2	n	n
O=c1cc(NCCC2=CCCCC2)c2ccccc2o1	n	x
COc1ccc(-n2nc3ccc(N)cc3n2)cc1Cl	n	16
c1coc(-c2nc3ccccc3nc2-c2ccco2)c1	n	x
C=CCSc1nnc(NC(=O)c2cc(=O)c3cc(CC)ccc3o2)s1	n	9.8
Oc1ccccc1-c1nc(-c2cccs2)c(-c2cccs2)[nH]1	18.3	n
COc1cccc(C2CC(=O)N3CN(c4ccccc4)CSC3=C2C#N)c1OC (centres undefined)	3.46	n
Nc1nc(S(=O)(=O)Cc2ccccc2)ns1	n	n
CCn1c(SCc2nc(-c3ccc(Br)cc3)no2)nnc1-c1ccco1	n	n
Cc1ccc(-c2ccc(=O)[nH]n2)cc1S(=O)(=O)NCc1ccco1	n	n
Cc1cc(NCC2CCCO2)n2nc(C(F)(F)F)c(-c3ccc(F)cc3)c2n1 (centres undefined)	n	n
Cc1oc2ccc(NS(=O)(=O)c3ccccc3)cc2c1C(=O)O	n	18
COc1ccc([C@@H]2CC(=O)c3c(O)cc(O)cc3O2)cc1O	x	n
O=C(O)/C=C/C(=O)Nc1ccc2c(c1)C(=O)c1ccccc1C2=O	6.1	x
CN1CCc2cc(NC(=O)Nc3cccnc3)ccc21	23	x
CSc1ccc(CCNC(=O)CN(C)c2nnc(N3CCCC3=O)s2)cc1	n	n
O=C(O[C@@H]1Cc2c(O)cc(O)cc2O[C@@H]1c1cc(O)c(O)c(O)c1-c1c([C@H]2Oc3cc(O)cc(O)c3C[C@H]2OC(=O)c2cc(O)c(O)c(O)c2)cc(O)c(O)c1O)c1cc(O)c(O)c(O)c1	x	28.8
O=S(=O)(c1cccc2nsnc12)N1CCCC1c1cccc(F)c1 (centres undefined)	n	n
COC(=O)c1ccc([C@@H]2Nc3ccc(C(=O)O)cc3[C@@H]3C=CC[C@@H]32)cc1	n	7.4
COC(=O)c1sccc1NC(=O)c1cccs1	6.69	x
O=C(O)c1ccc([C@@H]2Nc3c(F)cccc3[C@@H]3C=CC[C@@H]32)cc1	n	9.4
Cc1ccc(C)n1-c1cccc(N)c1	n	n
CC1(C(=O)NC2CCCCC2)Cn2c(cc3occc32)C(=O)N1C1CCCCC1 (centres undefined)	x	n
SMILES	CDC25B-CDK2 inh	HIV TAR-Tat
COc1ccc(-c2cc(-c3nnc(N)o3)no2)cc1	n	n
N#CC1=C2SCN(c3ccc(Cl)cc3)CN2C(=O)CC1c1ccccc1 (centres undefined)	7.35	n
CC(=O)Oc1cc2c(C(=O)N3CCCC3)c(C)oc2c2ccccc12	n	n
CCOC(=O)C(C)Sc1ccc2nnc(-c3ccccc3)n2n1 (centres undefined)	n	x
COc1ccc(CN(Cc2cc(=O)c3cc(Cl)ccc3[nH]2)CC(C)C)cc1OC	x	n
CCC(=O)N1c2ccc(C)cc2C(=C2SC(C(=O)OC)=C(C(=O)OC)S2)C(=S)C1(C)C	n	n
O=c1c(NCCc2ccc(Cl)cc2)c(-c2ccccc2)c1=O	x	5.97
COc1cccc(Nc2cc(N3CCOCC3)c3noc4c3c2C(=O)c2ccccc2-4)c1	n	n
OC[C@H]1O[C@@](CO)(O[C@@H]2O[C@H](CO)[C@@H](O)[C@H](O)[C@H]2O)[C@@H](O[C@@H]2O[C@H](CO)[C@@H](O)[C@H](O)[C@H]2O)[C@@H]1O	x	n
O=C(Cc1ccccc1)Nc1nn2c(-c3ccccc3)nnc2s1	n	n
COc1ccc(-n2c(C)c3c(C)nn4cc(-c5ccc(C)o5)cc4c3c2C)cc1	7.2	16
CCCSc1nnc(NC(=O)c2nn(-c3ccc(OCC)cc3)ccc2=O)s1	n	n
COc1cc(-c2n[nH]c(=S)n2CCc2ccccc2)cc(OC)c1OC	n	x
COCC(=O)NCCn1c(C(F)(F)F)nc2ccccc21	x	n
CN(C)c1ccc(C(O)C(=O)c2cccs2)cc1 (centres undefined)	n	n
CCc1ccc(-c2cc(C)no2)cc1S(=O)(=O)Nc1ccc(F)cc1F	x	n
Cc1ccc(C)c(Cn2nc(-c3ccc(C)c(S(=O)(=O)N4CCCCC4)c3)ccc2=O)c1	n	n
CCC(NC(=O)c1cc(S(=O)(=O)N2CCc3ccccc32)cn1C)c1cccs1 (centres undefined)	n	n
O=S(=O)(c1ccc(Cl)cc1)c1cnc2cc3c(cc2c1N1CCCC1)OCCO3	n	n
O=C(NCC1COc2ccccc2O1)Nc1ccc(Cl)cc1 (centres undefined)	n	x
Nc1cccc(N2CCn3c(nc4cc(Cl)ccc43)C2)c1	n	n
CC1(C)CC(=O)C2=C(C1)Nc1ccccc1NC2c1cccc2ccccc12 (centres undefined)	13.2	x
CSc1ccc(C2CC(=O)N3CN(c4cccc(C)c4)CSC3=C2C#N)cc1 (centres undefined)	8.5	n
CCN1CCc2c(sc(-n3cccc3)c2C(C)NC(=O)Nc2cc(OC)ccc2OC)C1 (centres undefined)	x	n
O=C(c1[nH]nc2c1COc1ccccc1-2)N1CCN(c2ccccn2)CC1	x	n
SMILES	CDC25B-CDK2 inh	HIV TAR-Tat
CS(=O)(=O)n1nc(-c2ccco2)nc1NCc1ccc(OCc2ccccc2)cc1	n	n
O=C(CSc1cn(CC(=O)N2CCCC2)c2ccccc12)NCc1ccc2c(c1)OCO2	x	n
N/C(=N\O)c1c(-c2ccccc2)cc(-c2ccc(F)cc2)[nH]c1=O	11	x
Cc1oc2c(O)c(O)ccc2c(=O)c1-c1ccccc1	n	x
Cc1ccc(S(=O)(=O)NC(=O)Nc2ncc3c(n2)CC(c2ccco2)CC3=O)cc1 (centres undefined)	8.34	n
Nc1nc(SCc2cc(=O)n3ccsc3n2)n[nH]1	x	n
COC(=O)c1c(SCC(=O)Nc2ccc(F)c(F)c2)[nH]c2ccc(Cl)cc2c1=O	x	n
CC(C)c1nc2n[nH]c(N)c2c2c1COC(C)(C)C2	n	n
O=c1cc(CSc2ccc(Cl)cc2)[nH]n1-c1ccccc1	n	n
COC(=O)C1=C(C(=O)OC)SC(=C2C(=S)C(C)(C)Nc3cc(C)ccc32)S1	13	n
Cc1cc2c3c([nH]c2cc1S(=O)(=O)Nc1ccc(S(N)(=O)=O)cc1)CCCC3=O	x	10.8
O=C(NC(NC(=S)Nc1ccccc1Br)C(Cl)(Cl)Cl)c1ccccc1 (centres undefined)	n	x
CC(C)c1nn2c(=O)cc(COC(=O)c3cccc(Cl)c3)nc2s1	x	n
Cc1ccc(-c2ccccc2)n1-c1cccc2cccnc12	n	n
Oc1ccc(/C=C/c2ccc(/C=C/c3ccc(O)cc3)c(Br)c2)cc1	n	x
Cc1csc(NC(=O)CSc2nnc(-c3cc4ccccc4o3)n2-c2ccccc2)n1	x	n
COc1cccc([C@@H]2Nc3ccc(C(=O)O)cc3[C@@H]3C=CC[C@@H]32)c1	n	14
O=C(O)c1ccc2nc(-c3cccc(-c4nc5ccc(C(=O)O)cc5[nH]4)c3)[nH]c2c1	7.31	x
COc1cccc(C2CC(=O)N3CN(C)CSC3=C2C#N)c1OC (centres undefined)	4.32	n
CC1(C(=O)NC2CCCC2)Cn2c(ccc2-c2ccco2)C(=O)N1Cc1ccco1 (centres undefined)	x	3.74
